KCNQ2 pot: potentiators of rat KCNQ2 potassium channel. CHO-K1 KCNQ2, FluxOR thallium flux fluorescence; stronger effect = higher value. B-score at 10 µM. 0.54% of 310,000 active. AID 2239;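 active means fluorescence ratio B-score at least 3 SD of library B-scores, with initial fluorescence B-score within 3 of them, cut at about 5.3 in these data; same plate scores as AID 2156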;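 further: B-score of peak minus minimum over baseline fluorescence ratio after K+ and Tl+ stimulus; positive B-score means potentiation of KCNQ2 with more thallium influx and brighter signal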
Target sequence (O88943 whole entry, looked up): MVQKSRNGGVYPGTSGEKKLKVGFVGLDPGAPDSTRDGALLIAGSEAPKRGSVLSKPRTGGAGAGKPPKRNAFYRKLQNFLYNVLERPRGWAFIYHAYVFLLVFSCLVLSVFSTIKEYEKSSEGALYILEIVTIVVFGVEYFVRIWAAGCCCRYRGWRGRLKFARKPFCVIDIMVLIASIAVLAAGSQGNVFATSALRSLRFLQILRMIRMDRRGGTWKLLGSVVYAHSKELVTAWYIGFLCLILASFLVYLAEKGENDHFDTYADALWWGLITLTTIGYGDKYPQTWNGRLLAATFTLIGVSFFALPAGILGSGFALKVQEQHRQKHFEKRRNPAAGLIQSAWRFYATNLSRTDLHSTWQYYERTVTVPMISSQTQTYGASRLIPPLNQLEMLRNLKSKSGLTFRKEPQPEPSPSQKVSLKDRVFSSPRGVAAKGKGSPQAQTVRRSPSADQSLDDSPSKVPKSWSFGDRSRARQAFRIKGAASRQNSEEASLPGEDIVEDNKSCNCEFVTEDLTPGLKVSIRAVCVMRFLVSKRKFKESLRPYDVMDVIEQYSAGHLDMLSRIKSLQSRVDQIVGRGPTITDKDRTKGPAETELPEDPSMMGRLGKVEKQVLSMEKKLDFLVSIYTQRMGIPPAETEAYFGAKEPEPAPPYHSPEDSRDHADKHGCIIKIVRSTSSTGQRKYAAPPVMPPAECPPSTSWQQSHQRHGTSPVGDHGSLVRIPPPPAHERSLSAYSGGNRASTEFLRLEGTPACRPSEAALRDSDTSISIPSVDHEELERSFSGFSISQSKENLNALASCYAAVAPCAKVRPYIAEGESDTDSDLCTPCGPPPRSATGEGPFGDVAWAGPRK
KCNQ2 inh: KCNQ2 (rat) channel inhibition; 1.1% of 310,000 active; CHO-K1 KCNQ2, FluxOR thallium flux, 20 min; stronger effect = lower value; O88943; B-score at 10 µM;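 active means fluorescence ratio B-score at most minus 3 library SDs, with starting brightness B-score within 2 library SDs, cut at about -5.5 in these data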
Kir21 confirm: confirmation of mouse Kir2.1 potassium channel inhibitors. Tl flux remaining, % of negative control (stronger effect = lower value), % at 10 µM. Kir2.1-expressing cells, FluxOR thallium flux fluorescence; stronger effect = lower value. shares compounds with KCNQ2 pot. 41% of 2,300 active;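 active means Primary-screen hit whose thallium flux fell at least 3 control SD below untreated wells in both duplicates, with normal baseline fluorescence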;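 further: 0% = blank wells without stimulus and 100% = stimulated no-compound controls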
HEK293 ctr: counter-screen for Kir2.1 inhibitors: effect in parental HEK293 cells; FluxOR signal as % of negative control (100 = no effect), % at 10 µM; FluxOR thallium flux fluorescence; 0% = unstimulated blank wells; 19% of 2,300 active; AID 2105; shares compounds with KCNQ2 pot;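 active means dye signal at least 3 control SD above or below untreated wells in both duplicates, raw fluorescence within 3, either direction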;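 further: percent is based on the flux ratio of peak minus minimum fluorescence over baseline F0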
CHO-K1 Tl ctr: alters thallium flux in parental CHO-K1 cells, KCNQ2 counter-screen; shares compounds with KCNQ2 pot; FluxOR thallium flux fluorescence; zero = vehicle mean+3SD, 100% = vehicle-minus-blank window; activity increase over 3SD of controls, % at 10 µM; 43% of 1,200 active; AID 2282;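 active means signal rise of at least 3 SD above the untreated control mean, in both duplicate wells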;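 further: counter screen of KCNQ2 potentiator hits so any rise reflects channel-independent effects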
KCNQ1 sel pot: selectivity of KCNQ2 potentiators: effect on human KCNQ1. shares compounds with KCNQ2 pot. CHO KCNQ1 stable, FluxOR thallium flux fluorescence; beyond 3SD, as % of vehicle-control signal. activation over 3SD threshold, % at 10 µM. 28% of 1,200 active. AID 2283;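 active means fluorescence ratio rise of at least 3 SD of vehicle wells above their mean, in both replicate wells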;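 further: 0% = vehicle mean plus 3 SD and 100% = vehicle minus unstimulated blank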
KCNQ2 pot conf: rat KCNQ2 channel potentiator confirmation; CHO-KCNQ2 cells, FluxOR thallium flux fluorescence; 68% of 1,200 active; shares compounds with KCNQ2 pot; potentiation, less the hit threshold, % at 10 µM;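 active means fluorescence ratio rising 3 SD or more over the vehicle control mean in both replicates, plus primary screen hit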;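 further: peak minus minimum thallium fluorescence divided by baseline after K/Tl stimulus; 0% = vehicle mean plus 3 SD and 100% = vehicle minus unstimulated blank difference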
Kir2-1 sel: tests whether KCNQ2 potentiators also affect mouse Kir2.1. shares compounds with KCNQ2 pot. AID 2345. 2% of 1,200 active. HEK293 Kir2.1, FluxOR thallium flux fluorescence. activity over 3SD threshold, % at 10 µM;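 active means fluorescence ratio rise of at least 3 SD above the vehicle-control mean, seen in both replicates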;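 further: 0% = vehicle mean plus 3 SD and 100% = vehicle minus no-stimulus blank window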
KCNQ2 W236L pot: potentiates the retigabine-insensitive rat KCNQ2 W236L mutant channel; shares compounds with KCNQ2 pot; CHO KCNQ2-W236L, automated patch clamp current; current increase over 3SD of negative controls (%), stronger effect = higher value, % at 25 µM; 10% of 940 active; AID 2558;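 active means current increase at least 3 SD of the untreated controls above them in both duplicate recordings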
Numbers without * were called inactive. Most compounds without a hit are left out; they make up all but 1.6% or so of the library.

For Cc1ccc(N2C(=O)N(CC(=O)NC(N)=O)C(=O)C2C)cc1 (stereo not drawn) the results were KCNQ2 pot 1.66 and KCNQ2 inh inactive.
CN(CC(=O)Nc1ccc(OC(F)(F)F)cc1)C1CCCCC1 was read as KCNQ2 inh inactive.
Screening Cc1cccc(CNC(=O)c2ccc3nc(Cc4ccccc4F)oc3c2)n1 returned KCNQ2 pot 0.26 and KCNQ2 inh inactive.
For N#Cc1ccc(C(CC(=O)O)N2Cc3ccccc3C2=O)cc1 (stereo not drawn) the results were KCNQ2 inh inactive.
For Cc1sc2nc(CSc3ccccc3)nc(N3CCC(C(N)=O)CC3)c2c1C the results were KCNQ2 pot 1.45 and KCNQ2 inh inactive.
COc1cc(CNCCCN2CCOCC2)cc(Br)c1OCc1ccc(Cl)cc1 was read as KCNQ2 inh inactive, Kir21 confirm 33.0%* and HEK293 ctr inactive.
O[C@@H](c1cc(C(F)(F)F)nc2c(C(F)(F)F)cccc12)[C@H]1CCCCN1 was read as KCNQ2 pot 0.92 and KCNQ2 inh inactive.
Screening CCCCN(Cc1cccs1)S(=O)(=O)c1csc(C(N)=O)c1 returned KCNQ2 inh inactive, Kir21 confirm 45.5%* and HEK293 ctr inactive.
`c1ccc(CNc2c3ccccc3nc3ccccc23)cc1` gave KCNQ2 pot 1.06, KCNQ2 inh inactive, Kir21 confirm 23.5%* and HEK293 ctr inactive.
For Cc1onc(-c2ccccc2)c1C(=O)Nc1ccncc1 the results were KCNQ2 pot 1.87 and KCNQ2 inh inactive.
Screening CC(C)CN1C(=O)/C(=C/c2cccs2)NC1=S returned KCNQ2 pot 12.4*, KCNQ2 inh inactive, Kir21 confirm inactive, HEK293 ctr 321.5%*, CHO-K1 Tl ctr -24.5, KCNQ1 sel pot -19.4, KCNQ2 pot conf 56.9*, Kir2-1 sel -14.2 and KCNQ2 W236L pot inactive.
Cc1ccc(C(=O)Nc2cccc(C(=O)O)c2)cc1 was read as KCNQ2 pot 1.5 and KCNQ2 inh inactive.
Cc1c(C)n(C)c2ccc(C(=O)N3CCN(c4ccccc4)CC3)cc12 was read as KCNQ2 inh inactive.
Screening CN(C)c1cccc(C(=O)OCC(=O)Nc2ccccc2-c2ccccc2)c1 returned KCNQ2 pot 0.47 and KCNQ2 inh inactive.
Screening COc1ccc(-n2c(COc3ccccc3)nnc2SCc2ccc(C#N)cc2)cc1 returned KCNQ2 pot 0.05 and KCNQ2 inh inactive.
For COc1ccc2oc(C(=O)N3CCN(C(=O)c4ccco4)CC3)c(C)c2c1 the results were KCNQ2 pot 3.3 and KCNQ2 inh inactive.
Cc1cc(NC(=O)CSc2ccc(-c3ccc(F)cc3)nn2)no1 was read as KCNQ2 inh inactive.
For CCOC(=O)C1CCN(CCC(=O)Nc2ccc(C)cc2)CC1 the results were KCNQ2 inh inactive.
For NC(N)=NN=C1CCCCCCCCCCC1 the results were KCNQ2 inh inactive, Kir21 confirm inactive and HEK293 ctr inactive.
Screening O=[N+]([O-])c1ccc(-c2nnc(-c3ccccc3)c(N3CCOCC3)n2)cc1 returned KCNQ2 inh inactive.
Screening COCCCNC(=O)CSc1nc2ccccc2c(=O)n1CCCN1CCCCC1 returned KCNQ2 pot 0.68 and KCNQ2 inh inactive.
For CCn1ccnc1CN(C)Cc1cn(-c2ccc(C)cc2)nc1-c1ccc(F)cc1 the results were KCNQ2 inh inactive.
Screening Nc1ccc(S(=O)(=O)NC2(C(F)(F)F)NC(=O)N(c3ccccc3F)C2=O)cc1 (stereo not drawn) returned KCNQ2 inh inactive.
CCC1(c2ccc(Cl)cc2)NC(=S)N(c2ccc(C)c(C)c2)N1 (stereo not drawn) was read as KCNQ2 pot 28.7*, KCNQ2 inh inactive, Kir21 confirm inactive, HEK293 ctr 537.0%*, CHO-K1 Tl ctr 21.0*, KCNQ1 sel pot -10.0, KCNQ2 pot conf 67.5* and Kir2-1 sel -3.1.
Screening OCCCCNCc1ccc(OCc2ccc(Cl)cc2Cl)cc1 returned KCNQ2 inh inactive, Kir21 confirm 33.0%* and HEK293 ctr inactive.
For COc1ccc(C)cc1Nc1c2c(nc3ccccc13)CCC2 the results were KCNQ2 pot 0.19, KCNQ2 inh inactive, Kir21 confirm inactive and HEK293 ctr inactive.
Cc1cccc(C)c1OCC(O)CN1CCc2ccccc2C1 (stereo not drawn) was read as KCNQ2 inh inactive.
Screening COCC1CCCCC1OS(N)(=O)=O (stereo not drawn) returned KCNQ2 inh inactive.
`COc1cc(COCC(O)CN2CCc3ccccc3C2)cc(OC)c1OC` (stereo not drawn) gave KCNQ2 pot 0.05 and KCNQ2 inh inactive.
For CCN(CC)CCOC(=O)C(Cc1ccco1)Cc1cccc2ccccc12 (stereo not drawn) the results were KCNQ2 inh inactive, Kir21 confirm 36.5%* and HEK293 ctr inactive.
For COC(=O)c1ccc(Cn2cc(Cl)cn2)o1 the results were KCNQ2 pot 0.6 and KCNQ2 inh inactive.
Screening O=C(c1cccc(-c2ccccc2F)c1)N1CC[C@@H](N2CCC(O)CC2)[C@H](O)C1 returned KCNQ2 pot 0.78 and KCNQ2 inh inactive.
Screening CCn1c(CNc2ccc(Cl)cc2)nnc1SCC(=O)OC1CCCCC1 returned KCNQ2 pot 0.06, KCNQ2 inh inactive, Kir21 confirm 71.0%* and HEK293 ctr inactive.
For Cc1cc(C)cc(NC(=O)/C=C/c2ccc([N+](=O)[O-])s2)c1 the results were KCNQ2 inh inactive.
